Experimental data from the supplement of paper PMC7261846.
Where a name gives a salt, the structure may show the parent alone. ± gives the uncertainty stated by the source.

Test system: Candida albicans SNY425 biofilm
Experiment: biofilm OD600 with compound plus antifungal (OD600 (absorbance)); higher = more biofilm remaining
[1] = assay detail: disruption of 24-h mature biofilm (compound + antifungal for a second 24 h)
[2] = assay detail: sustained inhibition (compound + antifungal during 90-min adherence and 24-h growth)

SMILES	biofilm OD600 [1]	biofilm OD600 [2]
CO[C@@H]1[C@H](OC(=O)/C=C/C=C/C=C/C=C/C(=O)O)CC[C@]2(CO2)[C@H]1[C@@]1(C)O[C@@H]1CC=C(C)C [Fumagillin] + OC(Cn1cncn1)(Cn1cncn1)c1ccc(F)cc1F [fluconazole] (first compound 12.5 µM)	0.246 ± 0.013	0.117 ± 0.0056
CO[C@@H]1[C@H](OC(=O)/C=C/C=C/C=C/C=C/C(=O)O)CC[C@]2(CO2)[C@H]1[C@@]1(C)O[C@@H]1CC=C(C)C [Fumagillin] + C[C@@H]1[C@H](O)[C@@H](C)/C=C/C=C/C=C/C=C/C=C/C=C/C=C/[C@H](O[C@@H]2O[C@H](C)[C@@H](O)[C@H](N)[C@@H]2O)C[C@@H]2O[C@](O)(C[C@@H](O)C[C@@H](O)[C@H](O)CC[C@@H](O)C[C@@H](O)CC(=O)O[C@H]1C)C[C@H](O)[C@H]2C(=O)O [amphotericin B] (first compound 12.5 µM)	0.264 ± 0.0097	0.185 ± 0.0052
O=C(O)CNC(=O)C(CS)Cc1ccccc1 (racemic) [DL-Thiorphan] + C[C@@H]1[C@H](O)[C@@H](C)/C=C/C=C/C=C/C=C/C=C/C=C/C=C/[C@H](O[C@@H]2O[C@H](C)[C@@H](O)[C@H](N)[C@@H]2O)C[C@@H]2O[C@](O)(C[C@@H](O)C[C@@H](O)[C@H](O)CC[C@@H](O)C[C@@H](O)CC(=O)O[C@H]1C)C[C@H](O)[C@H]2C(=O)O [amphotericin B] (first compound 12.5 µM)	0.264 ± 0.0083	0.164 ± 0.012
O=C[C@@H]1CCCN1C(=O)[C@@H]1CCCN1C(=O)OCc1ccccc1 [Z-Prolyl-prolinal] + CC[C@H](C)C[C@H](C)CCCCCCCCC(=O)N[C@H]1C[C@@H](O)[C@@H](NCCN)NC(=O)[C@@H]2[C@@H](O)CCN2C(=O)[C@H]([C@H](O)CCN)NC(=O)[C@H]([C@H](O)[C@@H](O)c2ccc(O)cc2)NC(=O)[C@@H]2C[C@@H](O)CN2C(=O)[C@H]([C@@H](C)O)NC1=O [caspofungin] (first compound 12.5 µM)	0.261 ± 0.0097	0.153 ± 0.0098
NCC1CCC(C(=O)N[C@@H](Cc2ccccc2)C(=O)Nc2ccc(CC(=O)O)cc2)CC1 (stereo partly drawn) + C[C@@H]1[C@H](O)[C@@H](C)/C=C/C=C/C=C/C=C/C=C/C=C/C=C/[C@H](O[C@@H]2O[C@H](C)[C@@H](O)[C@H](N)[C@@H]2O)C[C@@H]2O[C@](O)(C[C@@H](O)C[C@@H](O)[C@H](O)CC[C@@H](O)C[C@@H](O)CC(=O)O[C@H]1C)C[C@H](O)[C@H]2C(=O)O [amphotericin B] (first compound 12.5 µM)	0.271 ± 0.0064	0.182 ± 0.017
C[C@H](CS)C(=O)N1CCC[C@H]1C(=O)O [Captopril] + C[C@@H]1[C@H](O)[C@@H](C)/C=C/C=C/C=C/C=C/C=C/C=C/C=C/[C@H](O[C@@H]2O[C@H](C)[C@@H](O)[C@H](N)[C@@H]2O)C[C@@H]2O[C@](O)(C[C@@H](O)C[C@@H](O)[C@H](O)CC[C@@H](O)C[C@@H](O)CC(=O)O[C@H]1C)C[C@H](O)[C@H]2C(=O)O [amphotericin B] (first compound 12.5 µM)	0.285 ± 0.011	0.214 ± 0.0071
C[C@H](CS)C(=O)N1CCC[C@H]1C(=O)O [Captopril] + OC(Cn1cncn1)(Cn1cncn1)c1ccc(F)cc1F [fluconazole] (first compound 12.5 µM)	0.281 ± 0.0069	0.167 ± 0.01
CC(C)C[C@H](NC(=O)N[C@H](C(=O)N[C@@H](CCC(N)=O)C(=O)N[C@@H](C)C=O)[C@@H]1CCNC(=N)N1)C(=O)O [Elastatinal] + C[C@@H]1[C@H](O)[C@@H](C)/C=C/C=C/C=C/C=C/C=C/C=C/C=C/[C@H](O[C@@H]2O[C@H](C)[C@@H](O)[C@H](N)[C@@H]2O)C[C@@H]2O[C@](O)(C[C@@H](O)C[C@@H](O)[C@H](O)CC[C@@H](O)C[C@@H](O)CC(=O)O[C@H]1C)C[C@H](O)[C@H]2C(=O)O [amphotericin B] (first compound 12.5 µM)	0.273 ± 0.0073	0.21 ± 0.0065
CC(C)C[C@H](NP(=O)(O)O[C@@H]1O[C@@H](C)[C@H](O)[C@@H](O)[C@H]1O)C(=O)N[C@@H](Cc1c[nH]c2ccccc12)C(=O)O [Phosphoramidon] + CC[C@H](C)C[C@H](C)CCCCCCCCC(=O)N[C@H]1C[C@@H](O)[C@@H](NCCN)NC(=O)[C@@H]2[C@@H](O)CCN2C(=O)[C@H]([C@H](O)CCN)NC(=O)[C@H]([C@H](O)[C@@H](O)c2ccc(O)cc2)NC(=O)[C@@H]2C[C@@H](O)CN2C(=O)[C@H]([C@@H](C)O)NC1=O [caspofungin] (first compound 12.5 µM)	0.273 ± 0.012	0.191 ± 0.013
CC(C)CC(=O)N[C@H](C(=O)N[C@H](C(=O)N[C@@H](CC(C)C)[C@@H](O)CC(=O)N[C@@H](C)C(=O)N[C@@H](CC(C)C)[C@@H](O)CC(=O)O)C(C)C)C(C)C [Pepstatin A] + CC[C@H](C)C[C@H](C)CCCCCCCCC(=O)N[C@H]1C[C@@H](O)[C@@H](NCCN)NC(=O)[C@@H]2[C@@H](O)CCN2C(=O)[C@H]([C@H](O)CCN)NC(=O)[C@H]([C@H](O)[C@@H](O)c2ccc(O)cc2)NC(=O)[C@@H]2C[C@@H](O)CN2C(=O)[C@H]([C@@H](C)O)NC1=O [caspofungin] (first compound 12.5 µM)	0.264 ± 0.01	0.18 ± 0.013
CCCC[C@@H](C=O)NC(=O)[C@H](CC(C)C)NC(=O)OCc1ccccc1 [Calpeptin] + OC(Cn1cncn1)(Cn1cncn1)c1ccc(F)cc1F [fluconazole] (first compound 12.5 µM)	0.26 ± 0.0076	0.162 ± 0.01
CC(C)C[C@H](NC(=O)[C@H]1O[C@@H]1C(=O)O)C(=O)NCCCCN=C(N)N + OC(Cn1cncn1)(Cn1cncn1)c1ccc(F)cc1F [fluconazole] (first compound 12.5 µM)	0.255 ± 0.012	0.149 ± 0.0057
COC(=O)C[C@H](NC(=O)[C@H](C)NC(=O)[C@@H](NC(=O)OCc1ccccc1)C(C)C)C(=O)CF + C[C@@H]1[C@H](O)[C@@H](C)/C=C/C=C/C=C/C=C/C=C/C=C/C=C/[C@H](O[C@@H]2O[C@H](C)[C@@H](O)[C@H](N)[C@@H]2O)C[C@@H]2O[C@](O)(C[C@@H](O)C[C@@H](O)[C@H](O)CC[C@@H](O)C[C@@H](O)CC(=O)O[C@H]1C)C[C@H](O)[C@H]2C(=O)O [amphotericin B] (first compound 12.5 µM)	0.296 ± 0.013	0.184 ± 0.011
CC(C)C[C@@H](C=O)NC(=O)[C@H](CC(C)C)NC(=O)[C@H](CC(C)C)NC(=O)OCc1ccccc1 + CC[C@H](C)C[C@H](C)CCCCCCCCC(=O)N[C@H]1C[C@@H](O)[C@@H](NCCN)NC(=O)[C@@H]2[C@@H](O)CCN2C(=O)[C@H]([C@H](O)CCN)NC(=O)[C@H]([C@H](O)[C@@H](O)c2ccc(O)cc2)NC(=O)[C@@H]2C[C@@H](O)CN2C(=O)[C@H]([C@@H](C)O)NC1=O [caspofungin] (first compound 12.5 µM)	0.281 ± 0.0049	0.193 ± 0.0098
CC(C)c1nc(CN(C)C(=O)N[C@H](C(=O)N[C@@H](Cc2ccccc2)C[C@H](O)[C@H](Cc2ccccc2)NC(=O)OCc2cncs2)C(C)C)cs1 [ritonavir] + C[C@@H]1[C@H](O)[C@@H](C)/C=C/C=C/C=C/C=C/C=C/C=C/C=C/[C@H](O[C@@H]2O[C@H](C)[C@@H](O)[C@H](N)[C@@H]2O)C[C@@H]2O[C@](O)(C[C@@H](O)C[C@@H](O)[C@H](O)CC[C@@H](O)C[C@@H](O)CC(=O)O[C@H]1C)C[C@H](O)[C@H]2C(=O)O [amphotericin B] (first compound 12.5 µM)	0.246 ± 0.0053	0.146 ± 0.0034
N=C(N)Nc1ccc(C(=O)Oc2ccc3cc(C(=N)N)ccc3c2)cc1 [Nafamostat mesylate] + CC[C@H](C)C[C@H](C)CCCCCCCCC(=O)N[C@H]1C[C@@H](O)[C@@H](NCCN)NC(=O)[C@@H]2[C@@H](O)CCN2C(=O)[C@H]([C@H](O)CCN)NC(=O)[C@H]([C@H](O)[C@@H](O)c2ccc(O)cc2)NC(=O)[C@@H]2C[C@@H](O)CN2C(=O)[C@H]([C@@H](C)O)NC1=O [caspofungin] (first compound 12.5 µM)	0.25 ± 0.0081	0.162 ± 0.012
CC1(C)C[C@@H]1C(=O)N/C(=C\CCCCSC[C@H](N)C(=O)O)C(=O)O [Cilastatin] + C[C@@H]1[C@H](O)[C@@H](C)/C=C/C=C/C=C/C=C/C=C/C=C/C=C/[C@H](O[C@@H]2O[C@H](C)[C@@H](O)[C@H](N)[C@@H]2O)C[C@@H]2O[C@](O)(C[C@@H](O)C[C@@H](O)[C@H](O)CC[C@@H](O)C[C@@H](O)CC(=O)O[C@H]1C)C[C@H](O)[C@H]2C(=O)O [amphotericin B] (first compound 12.5 µM)	0.293 ± 0.012	0.211 ± 0.015
CCOC(=O)[C@H](CCc1ccccc1)N[C@@H](C)C(=O)N1CCC[C@H]1C(=O)O [Enalapril] + C[C@@H]1[C@H](O)[C@@H](C)/C=C/C=C/C=C/C=C/C=C/C=C/C=C/[C@H](O[C@@H]2O[C@H](C)[C@@H](O)[C@H](N)[C@@H]2O)C[C@@H]2O[C@](O)(C[C@@H](O)C[C@@H](O)[C@H](O)CC[C@@H](O)C[C@@H](O)CC(=O)O[C@H]1C)C[C@H](O)[C@H]2C(=O)O [amphotericin B] (first compound 12.5 µM)	0.279 ± 0.0057	0.197 ± 0.023
CC1CNc2c(cccc2S(=O)(=O)N[C@@H](CCCNC(=N)N)C(=O)N2CC[C@@H](C)C[C@@H]2C(=O)O)C1 (stereo partly drawn) [Argatroban] + OC(Cn1cncn1)(Cn1cncn1)c1ccc(F)cc1F [fluconazole] (first compound 12.5 µM)	0.286 ± 0.011	0.113 ± 0.0066
